Records with an inconclusive call do not appear. A call without a number means that no potency is given here. Activity calls are given as the source filed them. Unless noted, calls follow the shape of the dose curve; as a rule, active = well fitted curve in the direction sought with a large enough effect; inconclusive = small, poorly fitted or top-dose-only effect, or another doubt; inactive = no such curve, though single readings can be large; an effect the other way counts as inactive or inconclusive.
Legend:
[1] = Cellular Toxicity (caspase-3) HepG2 (AID 654);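 also: cells exposed to compound for 16 hours before reading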
In short: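 HepG2 cells (1500/well) in complete medium were treated with compounds for 16 hr at 37 °C. Caspase-3/7 activity was then read as luminescence from peptide-aminoluciferin cleavage. AC50 came from Hill fits, normalized to DMSO and 100 uM tamoxifen.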

[2] = Cellular Toxicity (caspase-3) Jurkat (AID 655);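 also: cells exposed to compound for 16 h at 37 °C before reading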
In short: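 Caspase 3/7 activation is scored as increased luminescence in Jurkat cells cultured with compound for 16 hours in complete medium. AC50 values come from Hill fits of qHTS concentration-response data normalized to DMSO and 100 uM tamoxifen controls.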

[3] = Cellular Toxicity (caspase-3) HUV-EC-C (AID 656)
In short: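 Read-out: luminescence proportional to caspase 3/7 activity, measured 20 min after adding Caspase-Glo 3/7 reagent. Cells (HUV-EC-C) had received compound for 16 hr at 37°C. Increases relative to DMSO and 100 uM tamoxifen gave concentration-response AC50 values.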

[4] = Cellular Toxicity (caspase-3) SHSY5Y (AID 657);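 also: cells exposed to compound for 16 hours at 37 °C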
In short: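 Cells plated and incubated 5 h at 37 °C, dosed over a concentration range, incubated 16 h, then given Caspase-Glo 3/7 reagent for 1 h at room temperature before luminescence reading. Staurosporine (10 uM) defined full stimulation.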

[5] = Cellular Toxicity (caspase-3) BJ (AID 658)
In short: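 Readout: Caspase-Glo 3/7 luminescence increase in BJ cells after 16 hr treatment at 37 °C. Staurosporine and tamoxifen served as positive controls; AC50 values came from Hill modelling of data normalized to DMSO and 10 uM staurosporine.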

[6] = Cellular Toxicity (caspase-3) MRC-5 (AID 659)
In short: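 Concentration-dependent caspase 3/7 activation is measured in human normal lung fibroblasts (MRC-5) following 16-hour treatment. AC50 values come from standard Hill-equation modeling of luminescence normalized to DMSO and 10 uM staurosporine.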

[7] = Cellular Toxicity (caspase-3) Mesangial (AID 660);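 also: cells exposed to compound for 16 h before the caspase read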
In short: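 Human renal glomerular mesangial cells (1000/well) were treated with compounds for 16 h at 37 °C in complete medium, then caspase 3/7 activity was read by Caspase-Glo luminescence. Data were normalized to DMSO and 100 uM tamoxifen; AC50 from Hill fits.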

[8] = qHTS assay for small molecule agonists of retinoid X receptor alpha signaling (AID 588544; calls by dose curve); conditions: HEK293T RXRa-UAS-bla, beta-lactamase reporter, 18 h; 530 nm emission
[9] = target: Retinoic acid receptor RXR-alpha (Homo sapiens) (UniProt P19793); test: as above
[10] = target: Thyroid hormone receptor beta (Homo sapiens) (UniProt P10828); test: qHTS assay for small molecule agonists of thyroid hormone receptor beta signaling (AID 588545; calls by dose curve)
In short: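 Beta-lactamase reporter activity under TR response element control is measured in HEK 293 cells after 18 hrs compound exposure. Signal is ratiometric CCF4 fluorescence, 460/530 nm.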

[11] = qHTS assay for small molecule antagonists of retinoid X receptor alpha signaling (AID 588546; active = well fitted inhibition curve with a large enough effect in the signal ratio, with a control signal flat, not every such curve was filed as active; the % refers to the signal ratio;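 also: cells stimulated with 9-cis-retinoic acid as agonist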); conditions: HEK293T RXRa-UAS-bla, beta-lactamase ratio, antagonist mode; measured here: W530 green channel, cytotoxicity proxy
In short: (§1)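 Beta-lactamase reporter inhibition, read as CCF4 fluorescence ratio (ex 405, em 460/530 nm) after 2 h at RT. HEK293T UAS-bla cells, 2500/well, were stimulated with 9-cis-RA at 500 or 100 nM final alongside test compound for 18 h at 37 C.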

[12] = target: Retinoic acid receptor RXR-alpha (Homo sapiens) (UniProt P19793); test: as above; conditions: HEK293T RXRa-UAS-bla, beta-lactamase ratio, antagonist mode
In short: as §1

[13] = target: Thyroid hormone receptor beta (Homo sapiens) (UniProt P10828); test: qHTS assay for small molecule antagonists of thyroid hormone receptor beta signaling (AID 588547; active = well fitted inhibition curve with a large enough effect in the signal ratio, with a control signal flat, not every such curve was filed as active; the % refers to the signal ratio;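 also: cells stimulated with 0.4 nM T3 agonist during compound exposure; series mostly up to about 77 µM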); conditions: TR-UAS-bla HEK293, beta-lactamase ratio, antagonist mode, 18 h
In short: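 Inhibition of T3-driven (0.4nM final) beta-lactamase reporter activity was measured over 0.59 nM to 92 uM compound after 18 h at 37 C. The cells were GripTite HEK293 TR-UAS-bla in charcoal/dextran-stripped serum, with CCF4 ratio read-out and IC50 from Hill fits.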

[14] = target: Voltage-gated inwardly rectifying potassium channel KCNH2 (Homo sapiens) (UniProt Q12809); test: qHTS Assay for Small Molecule Inhibitors of the Human hERG Channel Activity (AID 588834);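 also: top concentration of the series differs between compounds; lower thallium flux fluorescence means stronger hERG block; nearly all actives have a fitted effect of over 50% in size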
In short: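 Measured: FluxOR fluorescence after thallium stimulation in U2OS cells transduced with hERG by baculovirus. Compounds pre-incubated around 10 min; medium Opti-MEM with 2% FCS. AC50 from Hill equation.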

[15] = qHTS assay for small molecule disruptors of the mitochondrial membrane potential - 1 hr assay (AID 651754; calls by dose curve; also: nearly all actives have a fitted effect of over 35% in size)
In short: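 HepG2 cells, attached overnight at 37C, were exposed to compound or DMSO vehicle for 1 hr at 37C, 5% CO2, then stained with Mito-MPS dye for 30 min. Red aggregate versus green monomer fluorescence reports membrane potential.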

[16] = qHTS assay for small molecule disruptors of the mitochondrial membrane potential - 5 hr assay (AID 651755; calls by dose curve; also: nearly all actives have a fitted effect of over 40% in size)
In short: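 HepG2, 2,000 cells/well, overnight attach; cpd or DMSO 5 hr, 37C/5% CO2; Mito-MPS 30 min 37C; fluor 490/535 + 540/590 nm.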

[17] = target: Tumor necrosis factor (Homo sapiens) (UniProt P01375); test: qHTS assay to identify small molecules that stimulate Tumor Necrosis Factor-alpha (TNF-alpha) secretion (AID 651757; active = well fitted curve in the direction sought with a large enough effect in the signal ratio; the % refers to the signal ratio)
In short: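 THP-1 cells were exposed to compounds for 17 hrs at 37 C, after which secreted TNF-alpha was measured by homogeneous HTRF (TR-FRET) using cryptate- and XL665-labeled anti-TNF-alpha antibodies, read after 3 hr at room temperature.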

[18] = qHTS assay for environmental chemicals that activate the Aryl hydrocarbon Receptor (AhR) signaling pathway (AID 651777); conditions: 1A2-DRE human hepatoma cells, luciferase, 24 h; stronger effect = higher value; also: nearly all actives have a fitted effect of over 15% in size
In short: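 Stable CYP1A2 promoter/DRE-luciferase human hepatoma line treated 24 hr; One-Glo luminescence, 30 min RT.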

[19] = target: Peroxisome proliferator-activated receptor alpha (Homo sapiens) (UniProt Q07869); test: qHTS assay for small molecule agonists of the peroxisome proliferator-activated receptor alpha (PPARalpha) signaling pathway (AID 651778); conditions: PathHunter PPARalpha complementation, chemiluminescence, 6 h; stronger effect = higher value
In short: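 Chemiluminescence from complemented enzyme reported PPARalpha activation in cells after 6 hr of compound treatment at 37 C. The detection reagent was incubated for 60 min at room temperature, and compounds were scored as agonists.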

[20] = target: Nuclear receptor subfamily 1 group I member 2 (Rattus norvegicus) (UniProt Q9R1A7); test: qHTS assay for small molecule activators of the rat pregnane X receptor (rPXR) signaling pathway (AID 651751; call rule not given here); conditions: rPXR reporter cells, luciferase (One-Glo), 24 h
Sequence of Nuclear receptor subfamily 1 group I member 2 (Rattus norvegicus) (Q9R1A7 whole entry, looked up): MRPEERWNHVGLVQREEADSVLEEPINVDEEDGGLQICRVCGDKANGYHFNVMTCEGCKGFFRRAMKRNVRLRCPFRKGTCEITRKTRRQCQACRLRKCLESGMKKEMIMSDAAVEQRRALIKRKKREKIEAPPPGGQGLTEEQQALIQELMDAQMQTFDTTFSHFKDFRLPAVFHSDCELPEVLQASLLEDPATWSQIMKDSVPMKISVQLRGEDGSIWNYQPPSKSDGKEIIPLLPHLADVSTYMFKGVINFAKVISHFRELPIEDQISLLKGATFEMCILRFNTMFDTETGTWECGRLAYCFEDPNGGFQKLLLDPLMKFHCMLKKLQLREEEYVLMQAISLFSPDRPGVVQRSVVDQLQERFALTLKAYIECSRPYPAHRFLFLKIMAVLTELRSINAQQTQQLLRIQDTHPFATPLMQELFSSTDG

Sequence of Retinoic acid receptor RXR-alpha (Homo sapiens) (P19793 whole entry, looked up): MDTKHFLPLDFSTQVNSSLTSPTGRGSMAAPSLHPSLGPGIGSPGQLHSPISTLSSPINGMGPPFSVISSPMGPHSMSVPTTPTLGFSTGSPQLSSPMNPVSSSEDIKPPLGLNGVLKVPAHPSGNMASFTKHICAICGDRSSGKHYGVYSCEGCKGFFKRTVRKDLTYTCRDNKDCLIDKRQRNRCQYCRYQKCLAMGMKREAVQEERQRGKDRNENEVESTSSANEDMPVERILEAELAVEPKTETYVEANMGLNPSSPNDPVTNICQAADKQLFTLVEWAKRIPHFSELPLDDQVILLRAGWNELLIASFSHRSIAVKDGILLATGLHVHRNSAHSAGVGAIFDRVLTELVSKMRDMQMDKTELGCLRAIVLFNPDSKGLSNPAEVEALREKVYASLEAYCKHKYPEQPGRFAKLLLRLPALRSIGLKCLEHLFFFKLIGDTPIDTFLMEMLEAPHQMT
Sequence of Thyroid hormone receptor beta (Homo sapiens) (P10828 whole entry, looked up): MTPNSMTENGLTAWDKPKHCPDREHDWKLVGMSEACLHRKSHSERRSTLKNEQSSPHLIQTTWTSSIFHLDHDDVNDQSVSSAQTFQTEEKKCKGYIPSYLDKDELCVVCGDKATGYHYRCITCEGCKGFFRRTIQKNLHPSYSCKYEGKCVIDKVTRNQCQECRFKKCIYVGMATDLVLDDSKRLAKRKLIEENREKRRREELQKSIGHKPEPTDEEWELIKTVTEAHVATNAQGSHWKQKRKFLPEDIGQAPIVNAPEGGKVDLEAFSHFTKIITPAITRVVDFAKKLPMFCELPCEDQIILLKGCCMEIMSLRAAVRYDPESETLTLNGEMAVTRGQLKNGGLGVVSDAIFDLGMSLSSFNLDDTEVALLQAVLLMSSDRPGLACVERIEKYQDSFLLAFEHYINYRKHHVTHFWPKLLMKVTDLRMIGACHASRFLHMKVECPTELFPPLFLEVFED
Sequence of Tumor necrosis factor (Homo sapiens) (P01375 whole entry, looked up): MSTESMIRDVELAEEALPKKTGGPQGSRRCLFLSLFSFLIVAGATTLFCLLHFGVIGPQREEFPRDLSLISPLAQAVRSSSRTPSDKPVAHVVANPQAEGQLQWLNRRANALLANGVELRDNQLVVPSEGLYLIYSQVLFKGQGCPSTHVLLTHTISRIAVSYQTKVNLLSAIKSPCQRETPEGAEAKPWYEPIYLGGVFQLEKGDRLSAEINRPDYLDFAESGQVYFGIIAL
Sequence of Voltage-gated inwardly rectifying potassium channel KCNH2 (Homo sapiens) (Q12809 whole entry, looked up): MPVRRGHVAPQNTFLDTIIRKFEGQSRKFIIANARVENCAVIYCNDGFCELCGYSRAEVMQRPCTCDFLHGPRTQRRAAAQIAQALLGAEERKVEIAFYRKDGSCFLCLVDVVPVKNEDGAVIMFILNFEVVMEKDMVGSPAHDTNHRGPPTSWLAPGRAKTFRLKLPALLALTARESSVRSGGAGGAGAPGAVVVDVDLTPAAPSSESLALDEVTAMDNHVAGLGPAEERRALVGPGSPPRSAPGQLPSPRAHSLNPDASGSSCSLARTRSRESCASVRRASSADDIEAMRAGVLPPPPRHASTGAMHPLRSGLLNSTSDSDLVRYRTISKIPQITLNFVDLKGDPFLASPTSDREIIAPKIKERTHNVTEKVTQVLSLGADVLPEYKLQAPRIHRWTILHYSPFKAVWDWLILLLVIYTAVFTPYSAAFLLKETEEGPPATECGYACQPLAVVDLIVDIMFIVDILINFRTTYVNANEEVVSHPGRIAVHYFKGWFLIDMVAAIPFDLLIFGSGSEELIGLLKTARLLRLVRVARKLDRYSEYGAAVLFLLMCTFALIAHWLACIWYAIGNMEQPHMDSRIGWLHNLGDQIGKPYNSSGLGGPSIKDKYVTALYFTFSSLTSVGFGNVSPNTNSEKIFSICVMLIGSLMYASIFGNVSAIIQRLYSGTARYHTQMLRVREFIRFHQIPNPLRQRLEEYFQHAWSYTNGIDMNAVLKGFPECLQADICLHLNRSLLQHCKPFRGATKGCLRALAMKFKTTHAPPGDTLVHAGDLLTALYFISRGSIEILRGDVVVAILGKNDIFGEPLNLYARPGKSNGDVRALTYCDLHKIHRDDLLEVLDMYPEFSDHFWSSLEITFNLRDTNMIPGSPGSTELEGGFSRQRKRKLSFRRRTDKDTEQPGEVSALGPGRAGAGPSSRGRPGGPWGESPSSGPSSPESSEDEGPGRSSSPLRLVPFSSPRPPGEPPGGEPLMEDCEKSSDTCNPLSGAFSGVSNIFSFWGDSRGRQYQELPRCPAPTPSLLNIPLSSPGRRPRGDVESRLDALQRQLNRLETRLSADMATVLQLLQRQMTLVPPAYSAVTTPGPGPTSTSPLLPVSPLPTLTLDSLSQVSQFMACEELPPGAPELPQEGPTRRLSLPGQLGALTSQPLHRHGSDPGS
Sequence of Peroxisome proliferator-activated receptor alpha (Homo sapiens) (Q07869 whole entry, looked up): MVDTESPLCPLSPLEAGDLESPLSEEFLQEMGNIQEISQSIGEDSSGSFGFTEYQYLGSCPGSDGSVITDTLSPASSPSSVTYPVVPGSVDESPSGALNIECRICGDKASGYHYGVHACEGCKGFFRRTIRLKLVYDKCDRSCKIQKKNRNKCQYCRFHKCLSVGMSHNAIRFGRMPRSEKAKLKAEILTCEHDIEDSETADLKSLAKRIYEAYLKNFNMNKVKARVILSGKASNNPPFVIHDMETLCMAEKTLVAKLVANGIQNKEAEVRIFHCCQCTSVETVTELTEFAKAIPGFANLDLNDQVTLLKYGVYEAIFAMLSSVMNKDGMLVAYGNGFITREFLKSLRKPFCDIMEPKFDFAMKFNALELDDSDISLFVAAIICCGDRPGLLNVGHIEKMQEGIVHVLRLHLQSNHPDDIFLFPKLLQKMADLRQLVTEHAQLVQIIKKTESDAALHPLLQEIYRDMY

SMILES | outcome [1] | outcome [2] | outcome [3] | outcome [4] | outcome [5] | outcome [6] | outcome [7] | max response [8] [%] | outcome [9] | outcome [10] | max response [11] [%] | max response [12] | activity change % (negative = inhibition) [13] | Potency [14] | outcome [15] | outcome [16] | outcome [17] | activation [18] | max response [19] | max response [20]
CC1=CC(=O)CC(C)(C)C1(O)/C=C/C(C)=C\C(=O)O (stereo not given) | inactive | inactive | inactive | inactive | inactive | inactive | inactive | -10.1 | inactive | inactive | -3.21 | 0.0259% (inactive) | -6.36% (inactive) | inactive | inactive | inactive | inactive | -0.944% (inactive) | 6.6% (inactive) | -0.742% (inactive)
Cc1occc(=O)c1O | inactive | inactive | inactive | inactive | inactive | inactive | inactive | -12.3 | inactive | inactive | -0.914 | -8.46% (inactive) | -20.8% (inactive) | inactive | inactive | inactive | inactive | 0.287% (inactive) | -2.16% (inactive) | 3.86% (inactive)

Reference: PubChem BioAssay (NCATS)
